# GSIS activator: primary screen for activators of insulin secretion dependent on glucose, INS-1E cells, GLuc reporter luminescence. activation, % at 16.6 µM. INS-1E GLuc reporter insulin secretion, 2-3 h. hit rate 0.61% among 370,000;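 active means lowest replicate activation of at least 40%, so every replicate reaches that level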;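 further: 0% = median of neutral control wells and 100% = median of IBMX positive control wells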
# Vif inh: inhibitors of HIV Vif; inhibition, % at 7.49 µM; AID 602346; HEK293T cells, Vif self-association by quenched fluorescence, imaging, 24 h; hit rate 0.35% among 340,000; in the data active means inhibition above about 50%, passing the limit was not always enough; inconclusive means no clear call, values can overlap the other calls; inactive means below about 31%
# Neddylation inh: blocks human cullin neddylation. TR-FRET cullin neddylation, biochemical. hit rate 0.58% among 360,000. AID 651699. inhibition, % at 25 µM; in the data active means inhibition above about 36%
# dFosB act: enhances mouse delta FosB homodimer DNA binding; purified delta FosB, TAMRA-CDK5 oligo fluorescence polarization; percent of positive-control signal above neutral wells; activation, % at 25 µM; hit rate 0.99% among 340,000; AID 493131;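 active means mean activation above about 17%, with every replicate also reaching it, limit read from the data, passing the limit was not always enough; inconclusive means only one of the two conditions met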
# Target sequence (P13346 whole entry, looked up): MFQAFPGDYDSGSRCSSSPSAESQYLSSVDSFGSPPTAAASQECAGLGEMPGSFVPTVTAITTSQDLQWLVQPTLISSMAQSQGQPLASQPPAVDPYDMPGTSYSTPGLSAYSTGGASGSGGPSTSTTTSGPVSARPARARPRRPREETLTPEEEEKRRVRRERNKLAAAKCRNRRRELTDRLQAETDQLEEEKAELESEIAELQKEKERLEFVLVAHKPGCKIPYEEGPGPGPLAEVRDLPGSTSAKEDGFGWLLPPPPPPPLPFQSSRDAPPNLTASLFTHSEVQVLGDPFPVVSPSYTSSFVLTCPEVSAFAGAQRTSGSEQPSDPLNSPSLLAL
# A1 inh: inhibitors of the anti-apoptotic protein A1, read as caspase activation; MEF A1-2A-BIM cells, Caspase-Glo 3/7 luminescence, 3 h; percent of clofoctol response, vehicle zero; caspase activation, % (test concentration not listed); hit rate 0.066% among 330,000;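 active means over half of replicate activation scores above 10%, or exactly half above 10 with the replicate mean above 10; inconclusive means replicate mean below 10 yet half the replicates above 10; inactive means over half of replicates below 10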
# Neddyl inh conf: confirmation of human cullin neddylation inhibitors. shares compounds with Neddylation inh. TR-FRET cullin neddylation biochemical assay. calls only at 25 µM. hit rate 13% among 1,800. AID 652217; in the data active means inhibition above about 40%;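 further: neddylation substrate is the cullin 1 ring ligase complex with SKP2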
# An asterisk follows results filed as active; i = inactive; ? = inconclusive; . = no result given; + = active, no number. Compounds with a hit are over-represented: about 1.9% of the library has one in this group of screens.
SMILES,GSIS activator,Vif inh,Neddylation inh,dFosB act,A1 inh,Neddyl inh conf
COc1ccc(NC(=O)c2nnn(CC(=O)Nc3ccc4c(c3)OCO4)c2N)cc1OC,11,16,13,-4,0,.
CCCOc1cccc(C2C(C(=O)c3cc4ccccc4o3)=C(O)C(=O)N2c2cc(C)on2)c1 (stereo not drawn),-2,-1,44*,-5,0,i
COc1cc(NC(C)=O)ccc1-c1cc2ccccc2oc1=O,-3,-3,42*,-10,0,i
N#Cc1ccc(OCC(=O)Nc2ccc3[nH]c(=O)[nH]c3c2)cc1,26,2,-2,5,0,.
CCN(CC)S(=O)(=O)c1ccc(NC(=O)CSc2nnc(-c3ccc(F)cc3)o2)cc1,-5,8,-19,-2,-1,.
COc1cc(/C=N/n2c(-c3ccccc3)n[nH]c2=S)ccc1O,25,-2,2,2,0,.
Nc1c(C(=O)Nc2ccc3c(c2)OCCO3)nnn1Cc1ccc(F)cc1,34,5,50*,0,-1,i
CCCCc1ccc(S(=O)(=O)NC(=O)C2(C)CCN2C(=O)CCc2cccs2)cc1 (stereo not drawn),-2,5,-1,.,.,.
COc1ccc(S(=O)(=O)Nc2cccc3c2O[C@@H](CN(C)Cc2ccncc2)[C@@H](C)CN([C@@H](C)CO)C3=O)cc1,2,.,.,.,.,.
O=C(Cc1ccccc1)N/N=C/c1cc(Br)cc(Br)c1O,9,-8,14,39*,1,.
C[C@@H]1CN([C@@H](C)CO)C(=O)c2cccc(NC(=O)Nc3ccc(F)cc3)c2O[C@@H]1CN(C)S(=O)(=O)c1cn(C)cn1,7,.,.,.,.,.
CC1(C(=O)NS(=O)(=O)c2ccc(Cl)cc2)CCN1C(=O)C1(c2ccccc2)CCCC1 (stereo not drawn),.,-3,-4,.,.,.
Cc1cc(=O)oc2cc(OS(C)(=O)=O)ccc12,18,0,10,-8,0,.
NC(=O)COC(=O)c1ccccc1Nc1ccc(SC(F)F)cc1,-11,10,41*,-18,-5,i
Cc1ccc(S(=O)(=O)Nc2nc3ccccc3nc2NCC2CCCO2)cc1C (stereo not drawn),-9,4,39*,-6,0,i
O=C(c1ccccc1)c1ccc2nc(-c3ccc(NC(=O)c4ccccc4F)cc3)[nH]c2c1,197*,0,0,6,-1,.
CS(=O)(=O)N1CCN(c2ccccc2NC(=O)c2ccc(Br)o2)CC1,3,.,6,-7,0,.
COc1ccc(C2NC(=O)c3ccccc3O2)c(OC)c1OC (stereo not drawn),.,2,45*,-9,0,i
COc1ccccc1C(=O)N/N=C(\C)CC(=O)Nc1ccc2c(c1)OCCO2,41*,-1,-3,-13,-1,.
COc1ccc(S(=O)(=O)N(CC(=O)O)c2ccccn2)cc1,.,-8,40*,-3,0,i
C[C@H](CO)N1C[C@H](C)[C@@H](CN(C)CC2CC2)Oc2c(NC(=O)Nc3ccc(F)cc3)cccc2C1=O,-5,.,.,.,.,.
Cc1cc(C)c2oc(C(=O)Nc3ccc(S(=O)(=O)Nc4nccs4)cc3)cc(=O)c2c1,15,-3,-18,2,0,.
CO[C@H]1CN(C)C(=O)c2cc(NS(C)(=O)=O)ccc2OC[C@H](C)N(CC2CCCCC2)C[C@H]1C,14,.,.,.,.,.
COc1ccc(C(=O)NCc2c(C)oc(C)c2C(=O)O)cc1,5,2,6,-4,1,.
CCCNC(=O)N1[C@@H]2CNC[C@H]1C2c1ccc(-c2cccnc2)cc1 (stereo partly drawn),1,.,.,.,.,.
SMILES,GSIS activator,Vif inh,Neddylation inh,dFosB act,A1 inh,Neddyl inh conf
C[C@H]1CN([C@@H](C)CO)C(=O)c2ccccc2-c2ccccc2CO[C@H]1CN(C)S(=O)(=O)c1ccc([N+](=O)[O-])cc1,19,.,.,.,.,.
CCCCN(C=O)c1c(CC)nc2c(OCCOc3ccccc3)cccn12,-13,58*,2,.,.,.
C[C@H](CO)N1C[C@H](C)[C@@H](CN(C)Cc2ccc(Cl)c(Cl)c2)Oc2c(NC(=O)Nc3ccc(C(F)(F)F)cc3)cccc2C1=O,-8,.,.,.,.,.
Cc1noc(C)c1NC(=O)N[C@H]1C=C[C@H](CC(=O)Nc2ccccc2)O[C@@H]1CO,11,.,.,.,.,.
C[C@@H]1CN([C@@H](C)CO)C(=O)c2cc(Br)cnc2O[C@H]1CN(C)C(=O)C1CCC1,10,.,.,.,.,.
O=C(Nc1ccc2c(c1)[C@H]1C[C@H](CC(=O)N3CCCCC3)O[C@@H](CO)[C@H]1O2)c1ccc2c(c1)OCO2,6,.,.,.,.,.
COc1ccccc1OCC(=O)/C=C1/N(C)c2ccccc2C1(C)C,-29,-19,46*,-6,1,i
CO[C@H]1CN(C)C(=O)c2ccc(NC(=O)C3CC3)cc2OC[C@H](C)N(C)C[C@@H]1C,8,.,.,.,.,.
N=c1n(Cc2ccccc2)c2ccccc2n1CC(O)c1ccco1 (stereo not drawn),24,-9,39*,-63,1,i
Cc1c(-c2nc(N)nc(Nc3ccccc3F)n2)oc2ccccc12,.,-4,-4,-10,0,.
COc1cc(/C=N/n2nnnc2N)cc(OC)c1OC,0,-6,39*,-5,1,i
CCOc1cc(NC(=O)c2ccco2)c(OCC)cc1NC(=O)CCc1ccccc1OC,.,3,41*,-10,-1,i
N#Cc1nc(-c2ccco2)oc1N1CCc2ccccc2C1,6,-11,45*,-8,-1,i
COc1c(Cl)cccc1-c1cn2ccc(C)cc2n1,0,4,44*,-2,-8,i
COc1ccccc1NC(=O)N1CC(=O)N2[C@H](CO)[C@@H](c3ccc(-c4cccc(C)c4)cc3)[C@@H]2C1,-9,.,.,.,.,.
O=c1[nH]c2cc3c(cc2cc1CN(Cc1ccc2c(c1)OCO2)Cc1nnnn1CC1CCCO1)OCO3 (stereo not drawn),-6,.,39*,-3,0,i
NC(=O)c1nsc(C(=O)N(c2ccccc2)C(C(=O)NCC2CCCO2)c2cccs2)c1N (stereo not drawn),5,-8,44*,-4,0,i
CC(Oc1ccccc1)C(=O)Nc1cccc(-c2nc3ccccc3[nH]2)c1 (stereo not drawn),.,-17,39*,-16,-3,i
Cn1cnc([N+](=O)[O-])c1S(=O)(=O)Nc1ccccc1,-9,23,8,2,.,.
COc1ccc(-c2noc(CCCC(=O)Nc3cccnc3)n2)cc1OC,.,-9,2,5,0,.
COc1ccc(-c2ncn(CCc3ccccc3OC)c2CC(C)C)cc1,50,.,.,.,.,.
O=C(N/N=C/c1ccc([N+](=O)[O-])s1)c1ccccc1Br,3,89*,-3,-1,1,.
CCN(CCO)Cc1csc2cc(C)ccc12,47*,.,-2,-4,1,.
CN(C)c1ccc(C=c2c3cc(O)ccc3n3c2cc(-c2ccccc2)[n+]3C)cc1,-55,-15,-88,82*,.,.

# Source: PubChem (several laboratories)
